Measurements: PubChem BioAssay (EPA / NIEHS)
Activity calls are given as the source filed them. How the source made its calls: active means hit-call score of the fitted dose curve at least 0.9, where 1 is the maximum; inactive means score below 0.9.

Experiments:
[1] = ATG_GLI_CIS: Attagene CIS-FACTORIAL HepG2 Assay for human Zinc Finger Protein GLI1 (AID 2282945); conditions: HepG2, Attagene cis-factorial reporter mRNA, GLI element; actives raise or lower the signal
In short: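 Bidirectional curve fits relative to DMSO, using reporter mRNA levels from RT-PCR plus capillary electrophoresis. Cells were HepG2 transiently carrying cis-regulated reporter constructs, harvested 24 h after dosing.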

[2] = target: Bile acid receptor (Homo sapiens) (UniProt Q96RI1); test: ATG_IR1_CIS: Attagene CIS-FACTORIAL HepG2 Assay for human Nuclear Receptor Subfamily 1 Group H Member 4 (NR1H4), IR1 submotif (AID 2282946); conditions: IR1 reporter transcription, actives raise or lower the signal
Sequence of Bile acid receptor (Homo sapiens) (Q96RI1 whole entry, looked up, the tested form may be a part): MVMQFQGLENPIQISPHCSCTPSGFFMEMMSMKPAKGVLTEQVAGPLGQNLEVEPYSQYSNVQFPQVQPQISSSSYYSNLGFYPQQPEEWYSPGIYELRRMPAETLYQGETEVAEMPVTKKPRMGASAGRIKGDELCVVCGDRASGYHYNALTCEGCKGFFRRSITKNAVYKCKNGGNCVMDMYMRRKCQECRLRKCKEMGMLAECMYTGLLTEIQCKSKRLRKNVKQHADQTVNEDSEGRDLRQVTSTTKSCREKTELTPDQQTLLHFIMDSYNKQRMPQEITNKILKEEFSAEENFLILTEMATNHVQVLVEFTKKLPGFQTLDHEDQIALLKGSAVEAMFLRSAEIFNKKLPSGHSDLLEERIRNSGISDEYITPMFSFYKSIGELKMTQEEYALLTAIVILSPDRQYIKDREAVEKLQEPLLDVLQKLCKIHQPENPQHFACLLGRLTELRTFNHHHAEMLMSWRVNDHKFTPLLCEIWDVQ
In short: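 Cells (human HepG2) carry transiently transfected cis-promoter reporter transcription units. Compounds are incubated 24 h, total RNA is reverse-transcribed and amplified, and labelled fragments are resolved by capillary electrophoresis. Curves use DMSO as baseline.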

[3] = ATG_GRE_CIS: Attagene CIS-FACTORIAL HepG2 Assay for human Glucocorticoid Response Elements (GRE) (AID 2282947); conditions: HepG2 GRE cis-reporter, Attagene multiplex mRNA; actives raise or lower the signal
In short: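 Assay uses human hepatoma HepG2 cells transfected with cis-promoter reporter units, exposed 24 h. mRNA from reporters detected by RT-PCR plus capillary electrophoresis; DMSO serves as negative control and baseline.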

[4] = ATG_ISRE_CIS: Attagene CIS-FACTORIAL HepG2 Assay for human Interferon Regulatory Factor 1 (IRF1) binding to an Interferon-Stimulated Response Element (ISRE) (AID 2282948); conditions: HepG2 ISRE cis-reporter (Attagene), mRNA transcription readout; actives raise or lower the signal
In short: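 Transfected HepG2 (multiple reporter transcription units, cis elements) dosed 24 h. RNA → oligo(dT) RT → PCR → 6-FAM primer extension → HpaI → CE. DMSO = negative control/baseline.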

[5] = ATG_M_32_CIS: Attagene CIS-FACTORIAL HepG2 Assay for M32 Transcription Factor (Internal Marker) (AID 2282949); conditions: HepG2 Attagene cis-factorial M32 reporter, mRNA; actives raise or lower the signal;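 further: background control marker of the multiplexed CIS panel rather than a real target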
In short: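 Internal background marker read-out: RT-PCR/capillary electrophoresis fluorescence of reporter transcripts from transiently transfected HepG2 cells after 24 h chemical exposure. Activity fitted bidirectionally relative to DMSO negative control.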

[6] = ATG_M_06_CIS: Attagene CIS-FACTORIAL HepG2 Assay for M06 Transcription Factor (Internal Marker) (AID 2282950); conditions: HepG2 Attagene CIS-FACTORIAL M06 internal marker reporter; actives raise or lower the signal
In short: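 Serves as a background control readout. Transfected HepG2 exposed to compounds for 24 h, then reporter transcripts quantified by fluorescent RT-PCR and capillary electrophoresis. Both directions fitted against DMSO baseline.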

[7] = target: Hypoxia-inducible factor 1-alpha (Homo sapiens) (UniProt Q16665); test: ATG_HIF1a_CIS: Attagene CIS-FACTORIAL HepG2 Assay for human Hypoxia Inducible Factor 1 (HIF1A) (AID 2282951); conditions: HepG2 Attagene cis-factorial HIF1a reporter transcription; actives raise or lower the signal
Sequence of Hypoxia-inducible factor 1-alpha (Homo sapiens) (Q16665 whole entry, looked up): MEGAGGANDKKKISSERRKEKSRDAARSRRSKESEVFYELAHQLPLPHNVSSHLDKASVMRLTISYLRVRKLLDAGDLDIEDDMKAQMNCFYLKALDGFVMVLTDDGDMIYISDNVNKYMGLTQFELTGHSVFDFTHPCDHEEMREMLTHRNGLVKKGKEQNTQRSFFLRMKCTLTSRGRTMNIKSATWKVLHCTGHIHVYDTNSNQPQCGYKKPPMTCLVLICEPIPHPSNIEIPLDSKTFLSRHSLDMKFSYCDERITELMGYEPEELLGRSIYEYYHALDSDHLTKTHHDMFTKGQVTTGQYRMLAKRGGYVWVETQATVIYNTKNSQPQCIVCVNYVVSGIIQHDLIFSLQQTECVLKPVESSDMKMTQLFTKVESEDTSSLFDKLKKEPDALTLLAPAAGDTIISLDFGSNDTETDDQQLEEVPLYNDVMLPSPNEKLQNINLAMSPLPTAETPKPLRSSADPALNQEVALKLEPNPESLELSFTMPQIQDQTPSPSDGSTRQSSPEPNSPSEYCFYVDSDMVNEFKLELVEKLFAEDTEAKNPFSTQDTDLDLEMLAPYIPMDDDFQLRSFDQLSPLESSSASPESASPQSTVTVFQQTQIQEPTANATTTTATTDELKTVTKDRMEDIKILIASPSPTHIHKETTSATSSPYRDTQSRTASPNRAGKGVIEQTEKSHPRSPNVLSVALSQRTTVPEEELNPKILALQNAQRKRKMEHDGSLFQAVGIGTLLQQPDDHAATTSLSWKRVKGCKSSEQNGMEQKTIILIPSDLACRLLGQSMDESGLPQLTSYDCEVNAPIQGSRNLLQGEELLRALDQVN
In short: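 HepG2 cells transiently transfected with multiplexed cis-promoter reporter units; reporter mRNA read 24 h after dosing by RT-PCR, 6-FAM primer-extension labelling, HpaI digestion and capillary electrophoresis. Bidirectional fit versus DMSO baseline.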

[8] = target: Hepatocyte nuclear factor 6 (Homo sapiens) (UniProt Q9UBC0); test: ATG_HNF6_CIS: Attagene CIS-FACTORIAL HepG2 Assay for human Hepatocyte Nuclear Factor 6 (HNF6) (AID 2282952); conditions: HepG2 Attagene cis-factorial HNF6 reporter transcription; actives raise or lower the signal
Sequence of Hepatocyte nuclear factor 6 (Homo sapiens) (Q9UBC0 whole entry, looked up): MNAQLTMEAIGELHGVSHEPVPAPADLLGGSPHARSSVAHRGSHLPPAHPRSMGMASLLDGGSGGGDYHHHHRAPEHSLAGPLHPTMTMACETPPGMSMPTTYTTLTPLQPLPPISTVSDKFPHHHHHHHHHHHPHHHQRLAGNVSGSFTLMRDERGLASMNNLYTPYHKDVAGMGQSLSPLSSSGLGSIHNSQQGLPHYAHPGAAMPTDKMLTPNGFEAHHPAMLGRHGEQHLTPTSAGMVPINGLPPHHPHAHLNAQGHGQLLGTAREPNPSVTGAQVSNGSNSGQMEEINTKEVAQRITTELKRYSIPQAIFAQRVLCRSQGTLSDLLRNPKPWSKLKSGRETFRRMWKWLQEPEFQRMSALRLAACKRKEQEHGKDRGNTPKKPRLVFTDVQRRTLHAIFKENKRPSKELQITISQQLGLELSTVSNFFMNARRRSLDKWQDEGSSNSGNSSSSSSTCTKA
In short: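 HepG2, transient MRTU transfection (cis promoters); 24 h chemical exposure; total RNA → oligo(dT) RT → PCR → 6-FAM labelling → HpaI cut → CE; bidirectional fit vs DMSO.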

[9] = ATG_MRE_CIS: Attagene CIS-FACTORIAL HepG2 Assay for human Metal Responsive Element (MRE) (AID 2282954); conditions: HepG2 MRE cis-reporter transcription, Attagene multiplex; actives raise or lower the signal
In short: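 After a 24 h chemical exposure, transiently transfected HepG2 cells yield RNA whose reporter sequences are amplified, FAM-labelled and sized by capillary electrophoresis. Curves are fitted bidirectionally relative to DMSO.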

[10] = target: Heat shock factor protein 1 (Homo sapiens) (UniProt Q00613); test: ATG_HSE_CIS: Attagene CIS-FACTORIAL HepG2 Assay for human Heat Shock Transcription Factor 1 (HSE) (AID 2282953); conditions: HepG2 HSE cis-reporter, Attagene RNA transcription; actives raise or lower the signal
Sequence of Heat shock factor protein 1 (Homo sapiens) (Q00613 whole entry, looked up): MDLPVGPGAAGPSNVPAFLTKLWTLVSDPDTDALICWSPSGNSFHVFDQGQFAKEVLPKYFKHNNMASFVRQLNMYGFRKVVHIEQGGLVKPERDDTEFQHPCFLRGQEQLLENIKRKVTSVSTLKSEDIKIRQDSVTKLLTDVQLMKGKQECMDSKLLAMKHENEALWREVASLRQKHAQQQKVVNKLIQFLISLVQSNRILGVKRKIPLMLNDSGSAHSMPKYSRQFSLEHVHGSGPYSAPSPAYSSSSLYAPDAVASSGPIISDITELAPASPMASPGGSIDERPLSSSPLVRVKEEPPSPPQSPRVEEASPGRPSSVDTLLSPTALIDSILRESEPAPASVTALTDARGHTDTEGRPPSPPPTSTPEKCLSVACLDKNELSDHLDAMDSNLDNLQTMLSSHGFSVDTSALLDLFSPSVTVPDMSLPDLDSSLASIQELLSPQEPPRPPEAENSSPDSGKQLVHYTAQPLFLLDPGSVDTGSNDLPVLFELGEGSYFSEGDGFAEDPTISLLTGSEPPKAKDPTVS
In short: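 Endogenous transcription factor activity in transiently transfected HepG2, read as reporter mRNA by RT-PCR with fluorescent capillary electrophoresis after 24 h. Gain or loss of signal fitted versus DMSO baseline.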

Row | Structure (SMILES) | outcome [1] | outcome [2] | outcome [3] | outcome [4] | outcome [5] | outcome [6] | outcome [7] | outcome [8] | outcome [9] | AC50 [2] | outcome [10] | AC50 [1] | AC50 [4] | AC50 [10] | AC50 [9] | AC50 [7] | AC50 [8]
1 | O=C(O)CCCCC(=O)O | inactive | inactive | inactive | inactive | inactive | inactive | inactive | inactive | inactive | – | – | – | – | – | – | – | –
2 | NS(=O)(=O)c1cc2c(cc1Cl)NCNS2(=O)=O | inactive | – | inactive | inactive | inactive | inactive | – | – | inactive | 3.7 µM (active) | inactive | – | – | – | – | – | –
3 | Cc1cc(NC(=O)C(=O)O)cc(C)c1Oc1ccc(O)c2c1CCC2 | inactive | inactive | inactive | inactive | inactive | inactive | inactive | – | inactive | – | inactive | – | – | – | – | – | –
4 | O=C(O)Cc1ccccc1Nc1c(Cl)cccc1Cl | inactive | inactive | – | inactive | inactive | inactive | inactive | – | inactive | – | inactive | – | – | – | – | – | –
5 | COc1cc(-c2nc(NC(=O)c3cc4cc(C)cc(C)c4n3CC(=O)O)sc2CCC2CCCCC2)c(OC)cc1Cl | – | inactive | inactive | – | inactive | inactive | inactive | inactive | – | – | – | 100 µM (active) | 12.7 µM (active) | 65.7 µM (active) | 6.2 µM (active) | – | –
6 | CCCCN(CCCC)CCCC | inactive | inactive | inactive | inactive | inactive | inactive | inactive | inactive | inactive | – | inactive | – | – | – | – | – | –
7 | CN[C@H]1CC[C@@H](c2ccc(Cl)c(Cl)c2)c2ccc(S(N)(=O)=O)cc21 | inactive | inactive | inactive | inactive | inactive | inactive | inactive | – | inactive | – | inactive | – | – | – | – | – | –
8 | CCCCCCCCCCCC(=O)OC | inactive | inactive | inactive | inactive | inactive | inactive | inactive | inactive | inactive | – | inactive | – | – | – | – | – | –
9 | CC(=O)OCCOCCOCCOC(C)=O | inactive | inactive | – | inactive | inactive | inactive | – | inactive | inactive | – | inactive | – | – | – | – | 39.4 µM (active) | –
10 | CCCCc1ccc2c(n1)[C@@H](c1ccc(OC)cc1C[C@H](C)C(=O)O)[C@H](C(=O)O)[C@H]2c1ccc2c(c1)OCO2 | inactive | inactive | inactive | inactive | inactive | inactive | inactive | inactive | inactive | – | inactive | – | – | – | – | – | –
11 | Cc1ccc(Cl)cc1 | inactive | inactive | inactive | inactive | inactive | inactive | – | inactive | inactive | – | inactive | – | – | – | – | 57.2 µM (active) | –
12 | CCCCCCCCCCO | inactive | inactive | inactive | inactive | inactive | inactive | inactive | inactive | – | – | inactive | – | – | – | 160 µM (active) | – | –
13 | Cc1c(C(=O)O)c(O)cc2c1C(=O)c1c(O)c([C@@H]3O[C@H](CO)[C@@H](O)[C@H](O)[C@H]3O)c(O)c(O)c1C2=O | inactive | inactive | inactive | inactive | inactive | inactive | inactive | inactive | inactive | – | – | – | – | – | – | – | –
14 | C=CCOC(=O)c1ccccc1C(=O)OCC=C | inactive | – | – | inactive | inactive | inactive | inactive | inactive | inactive | 25.9 µM (active) | inactive | – | – | – | – | – | –
15 | CCc1c(C(=O)NN2CCCCC2)nn(-c2ccc(Cl)cc2Cl)c1-c1ccc(Br)cc1 | inactive | – | – | – | inactive | inactive | – | inactive | – | 2.4 µM (active) | inactive | – | 3.67 µM (active) | – | 4.76 µM (active) | 0.387 µM (active) | –
16 | COc1cc(S(=O)(=O)O)c(C)cc1N=Nc1c(O)ccc2cc(S(=O)(=O)O)ccc12 | inactive | inactive | inactive | inactive | inactive | inactive | – | inactive | inactive | – | inactive | – | – | – | – | 5.78 µM (active) | –
17 | Nc1nc(N)c2nc(CNc3ccc(C(=O)N[C@@H](CCC(=O)O)C(=O)O)cc3)cnc2n1 | inactive | inactive | inactive | inactive | inactive | inactive | – | – | inactive | – | inactive | – | – | – | – | – | –
18 | Cc1nc(-c2ccc3c(c2)CCN(CCC2CCC(NC(=O)/C=C/c4ccc(F)cc4)CC2)CC3)no1 (stereo not given) | inactive | inactive | inactive | inactive | inactive | inactive | inactive | inactive | inactive | – | inactive | – | – | – | – | – | –
19 | FC(F)(F)C(F)(F)C(F)(F)C(F)(F)C(F)(F)C(F)(F)CCI | inactive | inactive | – | inactive | inactive | inactive | inactive | inactive | inactive | – | inactive | – | – | – | – | – | –
20 | COc1cc(/C=C/C(=O)CC(=O)/C=C/c2ccc(O)c(OC)c2)ccc1O | – | – | inactive | – | inactive | inactive | inactive | – | – | 51 µM (active) | – | 53.9 µM (active) | 33.4 µM (active) | – | 52.6 µM (active) | – | 47.4 µM (active)
